Rows were chosen to be rich in hits. Some 2.8% of all compounds tested hit in one or more screens of this group.
p-CIP stab down: lowers stability of the mouse p/CIP coactivator protein; F442A p/CIP-EGFP cells, EGFP fluorescence, 16 h; hit rate 0.01% among 290,000; decrease of EGFP signal, % at 10 µM; Q05BA5;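 active = EGFP signal decrease of at least 30% at 10 µM or well 3 SD below plate mean, unless failing retest; inactive = the rest, including hits failing retest or dose response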
PolyA inhibitor: blocks polyadenylation in yeast reporter cells; S. cerevisiae SKY197-pL101 polyadenylation reporter, beta-gal luminescence; efflux-impaired pdr1/pdr3 knockout yeast; score 100 = 6 SD above DMSO; activity score, % at 12 µM; hit rate 0.02% among 300,000; AID 1875;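 active = lowest replicate activity score at least 50, where 100 means six control SD above control mean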;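 also: yeast exposed to compound for 9 h at 30 °C; higher score means more reporter readthrough which indicates perturbed polyadenylation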
HIF act: HIF pathway transcriptional activation | hit rate 0.32% among 300,000 | U2OS HRE-luciferase reporter, luminescence; normalized: DMSO 0%, desferrioxamine 100% | AID 1910 | activation, % at 7.5 µM (by protocol);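 active = mean activation of at least 10% of the iron chelator positive control signal, with at least half of replicates also reaching 10%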
AHR activator: activates the human aryl hydrocarbon receptor; P35869; AHR-responsive luciferase reporter cells, luminescence; activation, % at 5 µM; AID 2796; hit rate 2.5% among 320,000; in the data active = activation above about 47%
Platelet DG rel: modulates dense granule release in human platelets. hit rate 0.22% among 300,000. human platelet-rich plasma, SFLLRN dense granule ATP release, luminescence. inhibition, %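 (compounds screened at 7.5 µM in platelet-rich plasma)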. AID 1663;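 active = mean replicate score, as percent of positive control, at or above 50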
Hits are given with their value.

`CC(=O)Nc1cccc(/C(C)=N/Nc2nc3ccccc3s2)c1` gave p-CIP stab down inactive, PolyA inhibitor inactive, HIF act inactive, AHR activator 61 and Platelet DG rel inactive.
Cc1noc(C(=O)Nc2ccc(F)cc2F)c1Cl was read as p-CIP stab down inactive, PolyA inhibitor inactive, HIF act inactive and Platelet DG rel inactive.
`O=C(NC1CCCC1)C1CCN(C(=O)c2ccc(-c3ccccc3)cc2)CC1` gave p-CIP stab down inactive, PolyA inhibitor inactive, HIF act inactive, AHR activator inactive and Platelet DG rel inactive.
`Cc1nc2sc(C(c3ccco3)N3CCc4ccccc4C3)c(O)n2n1` (stereo unspecified) gave PolyA inhibitor inactive, AHR activator 51 and Platelet DG rel inactive.
For O=C(CNC(=O)c1ccc(Cl)cc1)OC1CCOC1=O (stereo unspecified) the results were p-CIP stab down inactive, PolyA inhibitor inactive, HIF act inactive, AHR activator inactive and Platelet DG rel inactive.
Screening CCCCCN(C(=O)CCC(=O)OCc1cccc(F)c1)c1c(N)n(CCCC)c(=O)[nH]c1=O returned PolyA inhibitor inactive, HIF act inactive, AHR activator inactive and Platelet DG rel inactive.
Screening Cn1cc([N+](=O)[O-])c(C(=O)NCc2cc3cc(Cl)ccc3[nH]2)n1 returned p-CIP stab down inactive, PolyA inhibitor inactive, HIF act inactive, AHR activator 48 and Platelet DG rel inactive.
For O=C(NCCc1ccccc1)C(c1cccs1)N(C(=O)c1csnn1)C1CC1 (stereo unspecified) the results were p-CIP stab down inactive, PolyA inhibitor inactive, HIF act inactive, AHR activator 58 and Platelet DG rel inactive.
Screening N#Cc1ccccc1NC(=O)CSC1=Nc2ccccc2C2CC=NN12 (stereo unspecified) returned p-CIP stab down inactive, PolyA inhibitor inactive, HIF act inactive, AHR activator inactive and Platelet DG rel inactive.
For CCOc1ccc(Br)cc1C(=O)N/N=C/c1cccnc1 the results were p-CIP stab down inactive, PolyA inhibitor inactive, HIF act inactive, AHR activator 67 and Platelet DG rel inactive.
Cc1ccc(S(=O)(=O)N2CCOCC2)cc1C(=O)NCc1ccccc1CN1CCCC1 was read as AHR activator inactive.
For COc1ccc(/C(N)=N/OC(=O)c2ccc(Br)o2)cc1 the results were p-CIP stab down inactive, PolyA inhibitor inactive, HIF act inactive, AHR activator 69 and Platelet DG rel inactive.
`Oc1ccc(/C=N/NC(=S)Nc2cccnc2)c(O)c1O` gave p-CIP stab down inactive, PolyA inhibitor inactive, HIF act inactive and Platelet DG rel inactive.
`CCn1ncc(/C=N/NC(=O)c2ccc3c(c2)OCO3)c1C` gave p-CIP stab down inactive, PolyA inhibitor inactive, HIF act inactive, AHR activator inactive and Platelet DG rel inactive.
For Nc1c([N+](=O)[O-])c(=O)oc2ccccc12 the results were p-CIP stab down inactive, PolyA inhibitor inactive, HIF act inactive, AHR activator inactive and Platelet DG rel inactive.
Cn1c(=O)c(/C=C/c2ccccc2)nc2ccccc21 was read as p-CIP stab down inactive, PolyA inhibitor inactive, HIF act inactive, AHR activator 53.1 and Platelet DG rel inactive.
COc1ccccc1NC(=O)c1[nH]c(C)c(C(C)=O)c1C was read as p-CIP stab down inactive, PolyA inhibitor inactive, HIF act inactive, AHR activator 55 and Platelet DG rel inactive.
For CC1CCN(C(=O)CSc2nc3c(c(=O)n2C)SC(C)C3)CC1 (stereo unspecified) the results were p-CIP stab down inactive, PolyA inhibitor inactive, HIF act inactive, AHR activator inactive and Platelet DG rel inactive.
Screening C=C(C)C(O)COc1c2occc2c(OC)c2ccc(=O)oc12 (stereo unspecified) returned AHR activator 55.
For COC(=O)/C(=C\Nc1ccccc1N)c1ncc(C(F)(F)F)cc1Cl the results were p-CIP stab down inactive, PolyA inhibitor inactive, HIF act inactive, AHR activator 69 and Platelet DG rel inactive.
O=C(Cn1cnc2ccccc2c1=O)NC1CCS(=O)(=O)C1 (stereo unspecified) was read as PolyA inhibitor inactive, HIF act inactive, AHR activator inactive and Platelet DG rel inactive.
C/C(=N\Nc1ccc2nncn2n1)c1ccc(Br)s1 was read as p-CIP stab down inactive, PolyA inhibitor inactive, HIF act inactive, AHR activator 77.8 and Platelet DG rel inactive.
Screening O=C(Nc1cc(NC(=O)c2ccccc2F)ccc1Cl)c1ccccc1 returned p-CIP stab down inactive, PolyA inhibitor inactive, HIF act inactive, AHR activator 79 and Platelet DG rel inactive.
Screening Cc1ccc(-n2nc3c(=O)n(CC(=O)NCc4ccccc4)nc(C)c3c2C)cc1 returned p-CIP stab down inactive, PolyA inhibitor inactive, HIF act 89, AHR activator inactive and Platelet DG rel inactive.
For COc1cc2c(cc1NC(=O)COC(=O)[C@@H](NC(=O)c1ccccc1)C(C)C)oc1ccccc12 the results were p-CIP stab down inactive, PolyA inhibitor inactive, HIF act inactive, AHR activator 49.5 and Platelet DG rel inactive.
`O=C(CN(Cc1ccccc1Cl)C(=O)CNS(=O)(=O)c1ccc(F)cc1)NCC1CCCO1` (stereo unspecified) gave p-CIP stab down inactive, PolyA inhibitor inactive, HIF act inactive, AHR activator inactive and Platelet DG rel inactive.
`COc1ccc(NC(=O)Nc2cccnc2)cc1` gave p-CIP stab down inactive, PolyA inhibitor inactive, HIF act inactive, AHR activator inactive and Platelet DG rel inactive.
For Cc1ccccc1OCCSc1nnc(-c2cccnc2)n1N the results were p-CIP stab down inactive, PolyA inhibitor inactive, HIF act inactive, AHR activator 54 and Platelet DG rel inactive.
For Cc1nc(C(=O)Nc2ccc(Cl)cc2Cl)nn1-c1cc(OC(C)C)c(Cl)cc1Cl the results were p-CIP stab down inactive, PolyA inhibitor inactive, HIF act 15, AHR activator inactive and Platelet DG rel inactive.
`CN1/C(=C\C(=O)c2cccs2)C(C)(C)c2ccccc21` gave p-CIP stab down inactive, PolyA inhibitor inactive, HIF act inactive, AHR activator inactive and Platelet DG rel inactive.
`O=C(NNC(=O)c1sccc1-n1cccc1)c1cccs1` gave p-CIP stab down inactive, PolyA inhibitor inactive, AHR activator 47 and Platelet DG rel inactive.
Screening CCC(C)NC(=O)C1CC(=O)N(CCc2ccc(F)cc2)C1 (stereo unspecified) returned p-CIP stab down inactive, PolyA inhibitor inactive, HIF act inactive, AHR activator inactive and Platelet DG rel inactive.
For COc1ccc(CNC(=O)Cn2ncn3cccc3c2=O)cc1 the results were p-CIP stab down inactive, PolyA inhibitor inactive, HIF act inactive, AHR activator 71 and Platelet DG rel inactive.
Screening Fc1ccccc1-c1nc2ccccc2[nH]1 returned p-CIP stab down inactive, PolyA inhibitor inactive, HIF act inactive, AHR activator inactive and Platelet DG rel inactive.
`O=C(NCCC1CCCCN1S(=O)(=O)c1ccccc1)C(=O)NC1CC1` (stereo unspecified) gave PolyA inhibitor inactive, HIF act inactive, AHR activator inactive and Platelet DG rel inactive.
For C/C(=N\NC(=O)c1cc(-c2cccnc2)nc2ccccc12)c1ccc(O)cc1O the results were p-CIP stab down inactive, PolyA inhibitor inactive, HIF act 36, AHR activator inactive and Platelet DG rel inactive.
